Data reported in PubChem BioAssay (Tox21).
Records with an inconclusive call do not appear. Where a call stands in place of a potency, no number is given. Activity calls are given as the source filed them. Calls follow the shape of the full dose curve.

Each molecule was assayed against Thyrotropin receptor (Homo sapiens) (UniProt P16473) (assay: qHTS assay to identify small molecule agonists of the thyroid stimulating hormone receptor (TSHR) signaling pathway (AID 1224843; also: nearly all actives have a fitted effect of over 45% in size)). Conditions: TSHR-HEK293 cells, cAMP HTRF, agonist mode, 30 min; series mostly up to 92.4 µM.
Sequence of Thyrotropin receptor (Homo sapiens) (P16473 whole entry, looked up): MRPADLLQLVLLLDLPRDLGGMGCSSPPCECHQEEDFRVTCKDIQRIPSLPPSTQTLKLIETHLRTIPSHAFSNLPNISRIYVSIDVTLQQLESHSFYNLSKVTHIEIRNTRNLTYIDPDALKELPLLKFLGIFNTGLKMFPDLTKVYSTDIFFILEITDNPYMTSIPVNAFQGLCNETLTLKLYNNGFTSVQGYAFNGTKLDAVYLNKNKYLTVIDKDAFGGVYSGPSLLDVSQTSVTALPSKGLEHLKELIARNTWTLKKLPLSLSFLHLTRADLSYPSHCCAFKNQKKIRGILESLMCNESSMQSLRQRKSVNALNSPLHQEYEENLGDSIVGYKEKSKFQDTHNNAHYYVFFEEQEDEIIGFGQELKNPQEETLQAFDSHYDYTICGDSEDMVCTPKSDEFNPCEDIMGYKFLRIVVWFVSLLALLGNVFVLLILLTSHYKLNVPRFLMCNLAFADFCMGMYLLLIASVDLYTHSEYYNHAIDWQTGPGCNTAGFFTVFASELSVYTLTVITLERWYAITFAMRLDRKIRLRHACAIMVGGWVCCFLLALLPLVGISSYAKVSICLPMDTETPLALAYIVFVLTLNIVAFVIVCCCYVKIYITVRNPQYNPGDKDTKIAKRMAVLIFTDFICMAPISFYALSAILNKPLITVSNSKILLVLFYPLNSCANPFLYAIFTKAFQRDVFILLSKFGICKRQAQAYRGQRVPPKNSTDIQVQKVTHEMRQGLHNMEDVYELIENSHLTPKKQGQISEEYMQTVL
Text: National Center for Advancing Translational Sciences [NCATS]
NIH Chemical Genomics Center [NCGC]
U.S. Environmental Protection Agency [EPA]
National Institutes of Environmental Health Sciences [NIEHS]
National Toxicology Program [NTP]
U.S. Food and Drug Administration [FDA]
TSHR is the receptor for thyrotropin (thyroid stimulating hormone or TSH), a member of the glycoprotein hormone family. TSH is released by the anterior pituitary gland and is the main regulator of thyroid gland growth and development. Upon binding circulating thyrotropin, a G-protein signal cascade activates adenylyl cyclase and […] cAMP concentration is increased. cAMP is a key second messenger involved extensively in cellular signal transduction pathways associated with the majority of G-protein coupled receptors (GPCRs). The activation of these GPCRs by neurotransmitters, lipids, nucleotides, peptides and hormones results in the activation or the inhibition of plasma membrane-bound adenylate cyclase through heterotrimeric G-proteins. A cell-based TSHR assay was used to screen the Tox21 10K library for compounds that can modulate TSHR in agonist mode.
Tox21 Assay Protocol Summary:
TSHR-Hek293 cells were dispensed at 800 cells/4uL/well in 1536-well white plates using a Multidrop dispenser. […] The plates were incubated at room temperature for 30 min. 2.5 ul/well of cAMP-d2 and 2.5ul/well of anti-cAMP-cryptate was added respectively into the assay plates using a Flying Reagent Dispenser. After 1 hr incubation at room temperature, the fluorescence intensity in the plates was measured using an Envision plate reader. Each test compound was measured at 15 concentrations and in triplicates.

Structure (SMILES)	Potency
CC1=NN(c2cccc(S(=O)(=O)O)c2)C(=O)C1	inactive
Cc1onc(-c2c(Cl)cccc2Cl)c1C(=O)Cl	inactive
O=C(O)CCCC[P+](c1ccccc1)(c1ccccc1)c1ccccc1	inactive
CC1(C)[C@@H]2CC[C@@]1(C)[C@H](O)C2	inactive
Cc1nc2ccc(CN(C)c3ccc(C(=O)N[C@@H](CCC(=O)O)C(=O)O)s3)cc2c(=O)[nH]1	inactive
CCOc1ccccc1OCC	inactive
CC(=O)Nc1ccc(OCC(O)CNC(C)C)cc1 (stereo not given)	inactive
CN(C)[C@@H]1C(=O)C(C(=O)NCN2CCCC2)=C(O)[C@@]2(O)C(=O)C3=C(O)c4c(O)cccc4[C@@](C)(O)C3C[C@@H]12 (stereo not given in full)	inactive
CN(C)C(=O)Oc1ccc[n+](C)c1	inactive
Cc1ccc(-c2ccccc2C#N)cc1	inactive
CCCCCCCCCCCCSC	inactive
NC(CCC(=O)O)C(=O)O (stereo not given)	inactive
CCCOC(=O)CC	inactive
NS(=O)(=O)Cc1noc2ccccc12	inactive
CO[C@@]1(NC(=O)CSC[C@@H](N)C(=O)O)C(=O)N2C(C(=O)O)=C(CSc3nnnn3C)CS[C@@H]21	inactive
CNCCO	inactive
CCOCC(C)O (stereo not given)	inactive
CN1CCC(=C2c3ccccc3CCc3cccnc32)CC1	inactive
CCCCS(=O)(=O)N[C@@H](Cc1ccc(OCCCCC2CCNCC2)cc1)C(=O)O	inactive
COc1ccccc1OCC1CNC(=O)O1 (stereo not given)	inactive

Structure (SMILES)	Potency
COCCOCC(OC)OC	inactive
NO	inactive
[Ca+2]	inactive
CC(C)NNC(=O)c1ccncc1	inactive
CCCC[N+](C)(CCCC)CCCC	inactive
Clc1cc(Cl)c(Cl)nc1Cl	inactive
CCCCCCCC1CCCC1=O (stereo not given)	inactive
C[C@H]1C[C@H]2[C@@H]3CCC4=CC(=O)C=C[C@]4(C)[C@H]3C(=O)C[C@]2(C)[C@@]1(O)C(=O)CO	inactive
CCN1C=CN(C)C1C (stereo not given)	inactive
CC(N)C12CC3CC(CC(C3)C1)C2 (stereo not given)	inactive
CCC(=O)OCc1ccccc1	inactive
CN(C)C(=O)Oc1cccc([N+](C)(C)C)c1	inactive
O=CN(CCO)CCO	inactive
CC(=O)OCC(=O)[C@@]1(O)[C@H](C)C[C@H]2[C@@H]3CCC4=CC(=O)C=C[C@]4(C)[C@@]3(F)[C@@H](O)C[C@@]21C	inactive
CC(CC=O)CC(C)(C)C (stereo not given)	inactive
[K+]	inactive
C[N+]1(C)[C@@H]2CC(OC(=O)[C@H](CO)c3ccccc3)C[C@H]1[C@@H]1O[C@@H]12 (stereo not given in full)	inactive
NC(=O)Cc1cccc2ccccc12	inactive
COc1ccnc(CS(=O)c2nc3cc(OC(F)F)ccc3[nH]2)c1OC (stereo not given)	inactive
CCO[Si](OCC)(OCC)c1ccccc1	inactive
